Screening results (PubChem BioAssay)
Rows were chosen to be rich in hits. Some 27% of all compounds tested hit in one or more screens of this group.
CYP2C19 inhib: inhibitors of human CYP2C19 | CYP2C19 Supersomes, luciferin-H EGE luminescence, 30 min | inhibition, % at 5 µM | 21% of 96,000 active;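 active means CYP2C19 inhibition above a set limit at 5 µM in the primary screen, cut at about 50% in these data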
Target sequence (P33261 whole entry, looked up): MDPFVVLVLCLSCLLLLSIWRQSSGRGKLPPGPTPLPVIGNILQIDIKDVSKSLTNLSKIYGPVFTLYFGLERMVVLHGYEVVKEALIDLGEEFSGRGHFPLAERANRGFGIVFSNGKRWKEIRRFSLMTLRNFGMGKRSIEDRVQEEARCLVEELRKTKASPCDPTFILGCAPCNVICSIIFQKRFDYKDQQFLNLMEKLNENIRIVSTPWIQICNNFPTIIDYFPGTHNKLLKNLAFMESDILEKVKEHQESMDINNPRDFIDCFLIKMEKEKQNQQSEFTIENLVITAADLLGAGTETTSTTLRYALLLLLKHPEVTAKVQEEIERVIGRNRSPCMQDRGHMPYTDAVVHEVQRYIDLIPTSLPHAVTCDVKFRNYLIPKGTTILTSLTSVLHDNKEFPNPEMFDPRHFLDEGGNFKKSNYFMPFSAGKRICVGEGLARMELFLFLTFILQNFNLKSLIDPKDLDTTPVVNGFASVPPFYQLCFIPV
CYP2C19 activ: activators of human cytochrome P450 2C19; P33261; recombinant CYP2C19, luciferin-H EGE luminescence; hits give high values; 0 = fully inhibited enzyme, 1 = untreated enzyme; activation factor at 5 µM; 96,000 tested, under 10 active; AID 1025;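 active means activation factor of at least 2 at 5 µM in the primary screen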
CYP2C9 inh: human CYP2C9 inhibition | P11712 | CYP2C9 Supersomes, luciferin-H conversion, luminescence | AID 777 | inhibition, % at 5 µM | 20% of 96,000 active;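 active means blocking of liver enzyme CYP2C9 beyond about 50% at 5 µM, limit read from the data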
sEH inhibitor: inhibitors of human soluble epoxide hydrolase; P34913; recombinant human sEH enzymatic activity assay; inhibition, % at 2 µM; 0.34% of 91,000 active; AID 707; in the data active means inhibition above about 80%
sEH activator: activators of human soluble epoxide hydrolase. purified human sEH enzymatic activity, activator screen. activation, % at 2 µM. 0.04% of 91,000 active; in the data active means activation above about 37%
CYP2C9 act: increases human cytochrome P450 2C9 activity; P11712; AID 1024; 1.4% of 96,000 active; activation factor at 5 µM; recombinant CYP2C9, luciferin-H conversion, luminescence; hits give high values; factor 1 = untreated enzyme, 0 = blocked;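 active means activation factor of 2 or more for CYP2C9 at a 5 µM dose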
Each line names hits and unclear results; the compound was inactive in the other large screens.

Cc1cccc(/C=C/C(=O)c2cc(Br)ccc(=O)c2O)c1	none
Cc1ccc(S(=O)(=O)c2ccc(Oc3cccc(C)c3)cc2)cc1	CYP2C9 inh 52.7
CCOC(=O)c1nnc(-c2ccccc2)nc1NCc1ccc(Cl)cc1	none
O=c1cc(N2CCOCC2)[nH]c(=O)n1-c1ccc(Br)cc1	none (no result: sEH inhibitor, sEH activator)
COc1ccc(S(=O)(=O)Nc2ccccc2C(=O)NC(C)(C)C)cc1OC	CYP2C19 inhib 73.0
COc1ccc(OC)c(NC(=O)Cn2cc(C#N)c3ccccc32)c1	CYP2C19 inhib 85, CYP2C9 inh 80
CCOc1ccc(CCNC(=O)C2CCN(S(=O)(=O)N3CCOCC3)CC2)cc1OCC	none
COc1ccc(C2C3=C(N=C4SCC(=O)N42)c2ccccc2CC3)cc1OC (stereo not given)	CYP2C9 inh 54.0
CCOC(=O)c1oc2ccc(S(=O)(=O)n3nc(-c4ccc(Cl)cc4)cc3N)cc2c1C	CYP2C9 inh 98.7 (no result: sEH inhibitor, sEH activator)
CCCc1cc(C(=O)OC)c(NC(=O)c2cc(C)on2)s1	none (no result: CYP2C19 inhib, CYP2C19 activ, CYP2C9 inh, CYP2C9 act)
COc1ccc(OCCCC(=O)Nc2cc([N+](=O)[O-])ccc2C)cc1	CYP2C9 act 2.6
CC(=O)c1ccc(NC(=O)c2cnn3c(C(F)F)cc(C4CC4)nc23)cc1	none (no result: CYP2C19 inhib, CYP2C19 activ, CYP2C9 inh, CYP2C9 act)
O=C1NC2=C(CCc3ccccc32)C(c2ccc(Br)cc2)N1 (stereo not given)	CYP2C19 inhib 65.4, CYP2C9 inh 53.5
COc1ccccc1-n1cnnc1SC1CCOC1=O (stereo not given)	none
COc1cccc(C(=O)CN2C3=NCCCN3c3ccccc32)c1	none
CCOC(=O)C1=C(Cn2cnc3ccccc32)NC(=O)NC1c1ccc(OC)cc1 (stereo not given)	CYP2C19 inhib 54, CYP2C9 inh 67
CCOc1c(OC)cccc1C1CC(=O)Nc2cc3c(cc21)OCCO3 (stereo not given)	CYP2C19 inhib 93.9, CYP2C9 inh 69.7 (no result: sEH inhibitor, sEH activator)
CC1CCc2cc(F)ccc2N1C(=O)CSc1nnc2c3ccccc3n(C)c2n1 (stereo not given)	CYP2C9 inh 55.1 (no result: sEH inhibitor, sEH activator)
CN1CC(c2ccccn2)C2(SC(=S)N(Cc3ccccc3)C2=O)C12C(=O)Nc1ccccc12 (stereo not given)	none
COc1cccc(N2CC(O)Cn3c2nc2c3c(=O)n(CCCc3ccccc3)c(=O)n2C)c1 (stereo not given)	none
O=C(Nc1ccc(C(F)(F)F)cc1)C1CCCN1S(=O)(=O)c1cccc2cccnc12 (stereo not given)	CYP2C9 inh 57
CN(C)S(=O)(=O)Nc1ccc2c(c1)OCO2	CYP2C19 inhib 75.8 (no result: sEH inhibitor, sEH activator)
CC(C)(C)n1nnnc1C(c1ccncc1)N(Cc1ccccc1)Cc1ccco1 (stereo not given)	CYP2C19 inhib 74, CYP2C9 inh 87
Cc1ccccc1N(C)S(=O)(=O)c1ccc2[nH]cc(C(=O)NCC3CCCO3)c(=O)c2c1 (stereo not given)	CYP2C19 inhib 52.9, CYP2C9 inh 91.4 (no result: sEH inhibitor, sEH activator)
O=C(CNC(=O)/C(=C\c1ccc(F)cc1)NC(=O)c1ccccc1)OCc1ccccc1	CYP2C19 inhib 71.4
COc1ccc(-c2cc(C#N)nc(N3CCN(c4ccccc4)CC3)n2)cc1	none
Cc1ccc(CNC(=O)C2CCCN(Cc3cnn(-c4ccccc4)c3-n3cccc3)C2)cc1 (stereo not given)	none
O=C(CCCSc1nc2ccccc2s1)NCc1ccco1	CYP2C19 inhib 76 (no result: sEH inhibitor, sEH activator)
CN1CCN(C(=O)C2CC(c3c(F)cccc3Cl)=NO2)CC1 (stereo not given)	CYP2C9 act 2.8
O=C(CSc1nnc(-c2cccs2)n1CC1CCCO1)c1cc2ccccc2o1 (stereo not given)	none
CC(C)CCn1cnc2c([nH]c3cccc(Cl)c32)c1=O	CYP2C9 inh 50.0
COc1ccc(-n2c(C)cc(C(=O)CSc3nn4c(=O)c(C(C)(C)C)nnc4s3)c2C)cc1	CYP2C19 inhib 58.0, CYP2C9 inh 78.1
N#Cc1nc(-c2ccco2)oc1N1CCN(c2cccc(Cl)c2)CC1	CYP2C19 inhib 76, CYP2C9 inh 69
COc1cc(NC(=O)N[C@H](C(=O)O)C(C)C)cc(OC)c1	none
CCOc1ccc2cc(C#N)c(SCC(=O)N3CCOCC3)nc2c1	none
Cc1ccc(S(=O)(=O)Nc2ccc3nc(N)sc3c2)cc1	CYP2C19 inhib 98.6, CYP2C9 inh 94.9
CS(=O)(=O)N1CCN(C(=O)c2csc3ccccc23)CC1	none
COC(=O)c1c(NC(=O)CSc2nnnn2-c2ccccc2)sc2c1CCCC2	CYP2C9 inh 71.5
CCn1cc(S(=O)(=O)CC(=O)Nc2cc(C)ccc2C)c2ccccc21	CYP2C19 inhib 95.5
Cc1ccc(CN2CCN(Cc3ccccc3C(F)(F)F)CC2)cc1	CYP2C19 inhib 64.0
Cc1ccc(C(N)=S)c(C)c1	none (no result: CYP2C19 inhib, CYP2C19 activ, CYP2C9 inh, CYP2C9 act)
CON1C(=O)C(=O)N(OC)C(C)(C)C1C (stereo not given)	none
CC(C)(C)c1ccc(/C=C/C(=O)NC2=NCCS2)cc1	none
O=C(O)c1c2c(nc3ccc(S(=O)(=O)N4CCC(C(=O)NC5CCCC5)CC4)cc13)CCCCC2	CYP2C9 inh 51.8 (no result: sEH inhibitor, sEH activator)
O=C(Oc1cccc(Oc2ccccc2)c1)N1CCOCC1	CYP2C19 inhib 63
O=C1CC(c2ccncc2)c2cc3c(cc2N1)OCCO3 (stereo not given)	CYP2C19 inhib 60.6, CYP2C9 inh 58.9
CS(=O)(=O)N(CC(=O)Nc1c(F)cccc1F)c1cccc([N+](=O)[O-])c1	none
CSCCC(NC(=O)COc1ccccc1)C(=O)N1CCN(c2ccccc2F)CC1 (stereo not given)	CYP2C19 inhib 74.0, CYP2C9 inh 78.2
COc1ccccc1NC(=O)CN1CCN(CC(=O)Nc2cc(NC(C)=O)ccc2OC)CC1	none
N#C/C(=C\c1ccc(-c2ccccc2)o1)C(=O)Nn1cnnc1	CYP2C19 inhib 92.0, CYP2C9 inh 98.8
COc1ccc(NC(=O)CN(C)S(=O)(=O)c2ccccc2)c([N+](=O)[O-])c1	none
CCOC(=O)c1c(NC(=O)CSc2nnc(-c3ccc(C)cc3)o2)sc(C(C)=O)c1C	none
COc1cc2c3nnc(-c4ccc(F)cc4)c-3cn(Cc3ccc(F)cc3)c2cc1OC	CYP2C9 inh 77
Cc1cccc(-n2ccnc2SCC(=O)Nc2ccc3c(c2)OCCO3)c1	CYP2C9 inh 70
Cc1cnn(C(=S)NCCc2ccccc2)c1	CYP2C19 inhib 84
FC(F)(F)c1cc(-c2ccccc2)nc(NC2CCCC2)n1	CYP2C9 inh 56.5
COc1ccccc1NS(=O)(=O)c1cc(Cl)ccc1OC	CYP2C19 inhib 97.0 (no result: sEH inhibitor, sEH activator)
Cc1cc(C)cc(Oc2ccc(C(F)(F)F)cc2C#N)c1	CYP2C19 inhib 58, CYP2C9 inh 52
O=C(OCn1nnc2ccccc2c1=O)c1ccc2c(=O)n3c(nc2c1)CCC3	none
CCCCNC(=O)C1CC(c2ccccc2[N+](=O)[O-])=NO1 (stereo not given)	none
